In PubChem BioAssay (Tox21) one finds Potency data, which are given here for 40 compounds.

Values joined by “and” are separate entries in the source; they are usually repeats but may differ in a detail not shown here. Equal values may be shown once. Inconclusive results are not listed. Entries that show only a call come without a potency. Active and inactive are the calls of the source. Calls come from the whole dose curve; as a rule, active = well fitted cell-killing curve with a large enough effect in the repeat runs; inconclusive = weak or mixed curves, or effect the other way; inactive = flat fitted curve, though single readings scatter. Starred links: 1 amine or outer side, 2 acyl side, 3 side chain; linkers in the order of their positions; H or OH if unused. Positions of bridges follow the written chain, without caps; N, C: chain ends. Non-standard residues stand in square brackets, D forms with d. Residues, ends and D or L forms follow the SMILES beside them. Chains are numbered I, II in the order given. Actinocin(9to1) = Cc1c2oc3c(C)ccc(C(=O)[*:1])c3nc-2c(C(=O)[*:2])c(N)c1=O; NMeV = CN[C@H](C(=O)O)C(C)C; Sar = CNCC(=O)O
Potency is the fitted concentration of half-maximal effect.

The nature of the experiment: qHTS assay to identify small molecule antagonists of the estrogen receptor alpha (ER-alpha) signaling pathway using the BG1 cell line in the presence of 0.1 nM 17-beta-estradiol - cell viability counter screen (AID 1259241). Note: nearly all actives have a fitted effect of over 40% in size. The following applies: VM7Luc4E2 (BG1) viability, CellTiter-Fluor protease, 22 h, 0.1 nM estradiol agonist added; series mostly up to 92.4 µM. The text has this: National Center for Advancing Translational Sciences [NCATS]
NIH Chemical Genomics Center [NCGC]
U.S. Environmental Protection Agency [EPA]
National Institutes of Environmental Health Sciences [NIEHS]
National Toxicology Program [NTP]
U.S. Food and Drug Administration [FDA]
Estrogen receptor (ER), a member of the nuclear hormone receptor plays an important role in development, metabolic homeostasis and reproduction. Two subtypes of ER, ER-alpha and ER-beta, have similar expression patterns with some uniqueness in both types. Endocrine disrupting chemicals (EDCs) and their interactions with steroid hormone receptors like ER causes disruption of normal endocrine function. Therefore, it is important to understand the effect of environmental chemicals in ER signaling pathway. For identifying ER antagonists, VM7Luc4E2 cell line was used to screen against Tox21 compound libraries.
VM7Luc4E2 cell line (provided by Denison MS, University of California) endogenously express full-length ER-alpha and is stably transfected with a plasmid containing four estrogen responsive elements (ERE) upstream of a luciferase reporter gene. The current screening for identification of ER-alpha inhibitors against Tox21 compound libraries used lower concentration (0.1 nM) of 17beta-Estradiol as a stimulator. The cytotoxicity of the Tox21 compound libraries against VM7Luc4E2 cell line was tested by measuring live-cell protease activity using CellTiter-Fluor assay in the same wells.
Tox21 Assay Protocol Summary:
VM7Luc4E2 cells were cultured in phenol red free assay medium containing 10% charcoal stripped FBS for 5 days prior to the assay. The cells were dispensed at 4,000 cells/well in 4 uL of assay medium into white wall/solid-bottom 1536-well plates (Corning Life Sciences, Corning, NY) using a Multidrop Combi (ThermoFisher Scientific, Waltham, MA) dispenser. After the assay plates were incubated at 37C and 5% CO2 for 24 hr, 23 nL of compounds dissolved in DMSO, positive controls or DMSO only was transferred to the assay plates by a Pintool station (Kalypsys, San Diego, CA). The transfer of compounds was followed by the addition of 1 uL of 0.1 nM (final concentration) agonist (17beta-Estradiol)/assay medium using a Flying Reagent Dispenser (FRD, Aurora Discovery, San Diego, CA). The plates were incubated at 37C and 5% CO2 for 22 hr. For cytotoxicity assay, 1 uL of CellTiter-Fluor reagent (Promega Corporation, Madison, WI) was added to each well using the FRD and after 30 min incubation at 37C and 5% CO2, The fluorescence intensity was measured using ViewLux plate reader (PerkinElmer, Shelton, CT).
As to `CCCC(=O)c1ccccc1`, the Potency entry is “inactive”.

Turning to `c1cnc2cc3c(cc2n1)C1CNCC3C1`, the Potency entry was “inactive”.

In the case of `OCC(CO)N[C@H]1C[C@](O)(CO)[C@@H](O)[C@H](O)[C@H]1O`, the Potency entry is “inactive”.

On to `OCCOCCN1CCN(C(c2ccccc2)c2ccc(Cl)cc2)CC1` (stereo not given), for which the Potency result is “inactive”.

Turning to `O=C1NCC2(CCN(CCc3ccccc3)CC2)O1`, the Potency entry is “inactive”.

On to `CCCCC(CC)COC(=O)CC(C(=O)OCC(CC)CCCC)S(=O)(=O)O` (stereo not given), for which the Potency result was “inactive”.

With `Oc1c(Cl)cc(Cl)cc1Sc1cc(Cl)cc(Cl)c1O`, the Potency result was “inactive”.

For `Cc1ccc(-c2cc(C(F)(F)F)nn2-c2ccc(S(N)(=O)=O)cc2)cc1`, the Potency entry is “inactive”.

Consider `COc1ccc(Cc2cnc(N)nc2N)cc1OC`, for which the Potency result is “inactive”.

On to `Cc1c2oc3c(C)ccc(C(=O)N[C@@H]4C(=O)N[C@H](C(C)C)C(=O)N5CCC[C@H]5C(=O)N(C)CC(=O)N(C)[C@@H](C(C)C)C(=O)O[C@@H]4C)c3nc-2c(C(=O)N[C@@H]2C(=O)N[C@H](C(C)C)C(=O)N3CCC[C@H]3C(=O)N(C)CC(=O)N(C)[C@@H](C(C)C)C(=O)O[C@@H]2C)c(N)c1=O` (I: T[dV]P[Sar][NMeV] / II: T[dV]P[Sar][NMeV]; ester I:1-I:C, II:1-II:C; linker I:N-II:N via Actinocin(9to1)), for which the Potency is 26.6 µM (active).

Regarding `COC(c1ccccc1)(c1ccccc1)[C@H](Oc1nc(C)cc(C)n1)C(=O)O`, the Potency entry was “inactive”.

Turning to `CC(C)(O)CCC(C)(C)O`, the Potency entry was “inactive”.

Turning to `O`, the Potency entry was “inactive”.

With `O=S(=O)(O)c1ccc2nc(-c3ccccc3)[nH]c2c1`, the Potency entry was “inactive”.

With `CC1=CC(=O)c2ccccc2C1=O`, the Potency is 48.6 µM (active).

Take `O=C(O)c1cccc(C(=O)O)c1`: the Potency result is “inactive”.

As for `Cc1c(O)cccc1C(=O)N[C@@H](CSc1ccccc1)[C@H](O)CN1C[C@H]2CCCC[C@H]2C[C@H]1C(=O)NC(C)(C)C`, the Potency was 8.41 µM (active) and 15 µM (active).

`CC(N)=O`: the Potency result is “inactive”.

`Cc1scc2c1N(C(=O)CN1CCN(C)CC1)c1ccccc1NC2=O`: the Potency result was “inactive”.

With `O=Cc1ccc(Cl)cc1`, the Potency entry is “inactive”.

As to `CC(=O)CC(=O)Nc1ccc2[nH]c(=O)[nH]c2c1`, the Potency result is “inactive”.

Turning to `O=C(O)CCc1ccccc1`, the Potency entry was “inactive”.

Consider `O=C(Nc1ccccc1SSc1ccccc1NC(=O)c1ccccc1)c1ccccc1`, for which the Potency entry was “inactive”.

For `CCCCOCCOC(=O)c1ccccc1C(=O)OCCOCCCC`, the Potency result is “inactive”.

For the compound `C=CC(=O)OCCCCCCOC(=O)C=C`, the Potency entry is “inactive”.

On to `Cc1occc(=O)c1OC(=O)C(C)C`, for which the Potency result is “inactive”.

Regarding `CCCCCC(=O)O[C@]1(C(C)=O)CC[C@H]2[C@@H]3CCC4=CC(=O)CC[C@]4(C)[C@H]3CC[C@@]21C`, the Potency entry was “inactive”.

In the case of `CC(C)(C)NC(=O)[C@@H]1CN(Cc2cccnc2)CCN1C[C@@H](O)C[C@@H](Cc1ccccc1)C(=O)N[C@H]1c2ccccc2C[C@H]1O`, the Potency result is “inactive”.

In the case of `BrC1CCC(Br)C(Br)CCC(Br)C(Br)CCC1Br` (stereo not given), the Potency entry is “inactive”.

As for `CCCNC(C)C(=O)Nc1ccccc1C` (stereo not given), the Potency entry is “inactive”.

In the case of `O=C(Cl)c1cccc(C(=O)Cl)c1`, the Potency result is “inactive”.

As for `COC(=O)c1cccc(C(=O)OC)c1`, the Potency result is “inactive”.

As for `Nc1nc2ccccc2[nH]1`, the Potency result is “inactive”.

As to `CCn1cc(C(=O)O)c(=O)c2cc(F)c(N3CCNC(C)C3)c(F)c21` (stereo not given), the Potency entry was “inactive”.

On to `CC(=O)C1=C(C)[C@@H]2C[C@@]3(C1)[C@H](C)CC[C@H]3C2(C)C`, for which the Potency entry is “inactive”.

With `Cc1cc(C(C)(C)C)c(O)c(C(C)(C)C)c1`, the Potency result was “inactive”.

`CNCCC(Oc1ccc(C(F)(F)F)cc1)c1ccccc1` (stereo not given): the Potency entry is “inactive”.

For the compound `CC(=O)Nc1ccc(C(=O)CCl)cc1`, the Potency result was “inactive”.

Turning to `Cc1cc(C2(c3cc(C)c(O)cc3C)OS(=O)(=O)c3ccccc32)c(C)cc1O`, the Potency is 21.7 µM (active) and 15.4 µM (active).

As for `COc1cc(C(=S)N2CCOCC2)ccc1O`, the Potency result was “inactive”.
